Among all 16,000 compounds or so, about 5,100 (32%) were called active. Not shown: some 25% with an inconclusive outcome. The list shows a part of the results. A number with no mark means an inactive call. Calls come from the whole dose curve; as a rule, active = well fitted curve in the direction sought with a large enough effect; inconclusive = small, poorly fitted or top-dose-only effect, or effect the other way; inactive = no such curve, though single readings can be large or run the other way.
target: Cytochrome P450 3A4 (Homo sapiens) (UniProt P08684); assay: Cytochrome panel assay with activity outcomes; details: recombinant CYP, pro-luciferin dealkylation, luminescence, p450-cyp3a4; series mostly up to 57.1 µM
Sequence (P08684 whole entry, looked up): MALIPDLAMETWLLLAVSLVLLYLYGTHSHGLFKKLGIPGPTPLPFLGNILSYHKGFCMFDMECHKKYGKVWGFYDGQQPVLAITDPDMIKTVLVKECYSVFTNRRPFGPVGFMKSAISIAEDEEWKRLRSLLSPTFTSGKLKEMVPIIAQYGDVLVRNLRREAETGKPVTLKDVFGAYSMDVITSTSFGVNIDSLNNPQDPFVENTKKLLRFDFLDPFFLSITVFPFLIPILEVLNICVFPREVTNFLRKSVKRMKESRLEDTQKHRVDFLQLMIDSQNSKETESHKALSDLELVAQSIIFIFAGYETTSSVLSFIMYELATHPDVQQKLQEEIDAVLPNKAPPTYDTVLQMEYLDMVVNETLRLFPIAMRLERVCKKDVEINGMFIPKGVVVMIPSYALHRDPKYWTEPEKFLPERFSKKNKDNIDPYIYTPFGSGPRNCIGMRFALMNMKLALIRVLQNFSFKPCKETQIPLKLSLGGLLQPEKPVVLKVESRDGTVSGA
% is set by controls: 0 for no effect and ±100 for the full control effect.

SMILES	AC50	activity, negative = inhibition
CC(=O)Nc1sc2c(c1CN1CCN(C)CC1)CCCC2	inactive	–
COc1nc(OCCNC(C)=O)nc(N(C)C)n1	–	4.84% [at 2.29 µM]
COC(=O)c1cc(C#N)c(Oc2ccc(OC)cc2)nc1C	14.1 µM (active)	–
Cc1cc(NC(=O)C2CCCCC2)nc2c1c(=O)oc1ccccc12	–	-4.81% [at 2.29 µM]
O=C(Cc1ccccc1)N/N=C/C=C/c1cccc([N+](=O)[O-])c1	inactive	–
Cc1sc(NC(=O)C2CCCCC2C(=O)O)c(C(N)=O)c1C (stereo unspecified)	–	14.4% [at 2.29 µM]
CN(C)CCNC(=O)C(C(=O)c1ccc(F)cc1)n1ccccc1=O (stereo unspecified)	inactive	–
O=C(NC(=S)Nc1nc(-c2ccc(Br)cc2)cs1)c1cccnc1	–	-14.3% [at 2.29 µM]
C=CCNC(=O)c1ccccc1Cl	inactive	–
Cc1ccccc1/C=C\C1=NCCN1	inactive	–
Fc1ccc(Nc2ccnc(-c3ccccc3C(F)(F)F)n2)cc1	12.6 µM (active)	–
Cc1ccc2nc(NC(=O)CSc3nc4c(c(=O)n3C)SC(C)C4)sc2c1 (stereo unspecified)	inactive	–
Cc1cccc(CSc2cccc3cccnc23)c1	inactive	–
COc1ccccc1CCn1c(=O)c(-c2cn(C)c3ccccc23)nc2cncnc21	2.51 µM (active)	–
CCCCn1cnc2c(c(CC#N)nn2-c2ccccc2)c1=N	–	-13.4% [at 11.4 µM]
CC(=O)Nc1ccc(NC(=O)CSc2nnc(-c3ccccc3)n2Cc2ccc3c(c2)OCO3)cc1	3.55 µM (active)	–
CCOc1ccccc1NC(=O)CSc1nnc(-c2cnccn2)n1C	8.91 µM (active)	–
CO[C@H]1COC(=O)[C@H](C)NC(=O)C/C=C\[C@@H](C)[C@@H](NS(=O)(=O)c2ccc(C)cc2)COC(=O)[C@H](OCc2ccccc2)/C=C\[C@@H]1C	3.16 µM (active)	–
O=C(c1cc(C(F)(F)F)cc(C(F)(F)F)c1)N1CCC[C@@]2(CCN(Cc3nccs3)C2)C1	3.16 µM (active)	–
COc1ccc(CCn2c(C)cc(C(=O)CSc3nc(N)cc(=O)[nH]3)c2C)cc1	2.51 µM (active)	–
Cc1ccc(S(=O)(=O)Nc2ccccc2C=O)cc1	–	-24.7% [at 11.4 µM]
CC(=O)N1CCC2(CC1)CN(Cc1ccccc1)C2	inactive	–
COc1cc(CNn2nnnc2N)ccc1OCc1c(Cl)cccc1Cl	0.562 µM (active)	–
O=C(c1ccncc1)N1CCC2(CCCN(Cc3ccccc3)C2)CC1	10 µM (active)	–

SMILES	AC50	activity, negative = inhibition
O=C(CCCn1cnc([N+](=O)[O-])n1)Nc1ccc(Cl)c(Cl)c1	14.1 µM (active)	–
Oc1ccc(/C=N/NC(=S)NCc2ccco2)cc1	–	-2.66% [at 2.29 µM]
O=[N+]([O-])c1ccc(C2CCCC/C2=N\OCc2cccc(F)c2)c([N+](=O)[O-])c1 (stereo unspecified)	14.1 µM (active)	–
CCNC(=S)NNC(=O)c1cc(CC(C)C)nc2ccccc12	–	-3.62% [at 2.29 µM]
Cc1ccc(-n2nnnc2-c2cnc3ccc(Cl)cc3c2-c2ccccc2)cc1	5.62 µM (active)	–
O=C(CO)N/N=C/c1ccccc1F	inactive	–
Cc1cc2ccccc2n1CCNC(=O)C1CCCC1	4.47 µM (active)	–
COc1ccc(Cl)cc1NC(=O)C12CCC(C)(C(=O)O1)C2(C)C (stereo unspecified)	15.8 µM (active)	–
Clc1ccccc1NN(Cc1ccccn1)c1ccccc1Cl	–	-2.68% [at 11.4 µM]
Cc1ccccc1-c1cncnc1NCCN1CCOCC1	1.58 µM (active)	–
CCNc1ncc2nc(-c3ccc(Cl)cc3)c(=O)n(C3CC3)c2n1	inactive	–
C/C(CCC(=O)OC[C@@H]1O[C@H](C#Cc2ccccc2)C=C[C@@H]1Oc1ccc(C)cc1)=N/O[C@@H](C)CN1CCCCc2nc(C)c(C)cc21	3.16 µM (active)	–
COc1ccccc1NS(=O)(=O)c1cccc(C(=O)OCC(=O)Nc2cc(C)on2)c1	7.08 µM (active)	–
COc1ccc(CNC(=O)/C=C/c2ccc(OCCCF)cc2)cc1	5.01 µM (active)	–
N#C/C(=C\c1cccs1)C(=O)NCC1CCCO1 (stereo unspecified)	inactive	–
CN(C)Cc1cc(C(F)(F)F)ccc1C(O)(c1ccccc1)c1ccccc1	0.794 µM (active)	–
CN(C)C(=O)c1ccc(-c2cncnc2NCc2ccccc2)cc1	2.51 µM (active)	–
CCCCCCc1c(C[C@H](N)C(=O)O)o[nH]c1=O	inactive	–
COc1ccc(-n2c(C)cc(C=O)c2C)cc1Cl	–	6.7% [at 2.29 µM]
CSc1nc(N)c2ncn([C@@H]3O[C@@H](COP(=O)(O)OP(=O)(O)O)[C@@H](O)[C@H]3O)c2n1	inactive	–
Cc1ccc(CN2C(=O)CCC2C(=O)NCc2cccnc2)cc1 (stereo unspecified)	2.24 µM (active)	–
O=C(OCn1nnc2ccccc2c1=O)c1cccnc1	8.91 µM (active)	–
CCOC(=O)C1(S(=O)(=O)c2ccccc2)CCN(Cc2ccccc2)CC1	5.01 µM (active)	–
CN(Cc1ccco1)c1nc(-c2cccc(C#N)c2)nc2ccccc12	12.6 µM (active)	–

SMILES	AC50	activity, negative = inhibition
COC(=O)N1CCC2(CCCN(c3ccccn3)C2)CC1	inactive	–
O=C(COc1ccc([N+](=O)[O-])cc1)NN=C1CCCC1	25.1 µM (active)	–
O=C(NCc1ccccn1)C1CC(c2ccc(Cl)c(Cl)c2)=NO1 (stereo unspecified)	25.1 µM (active)	–
CC(=O)c1c(C)[nH]c(C(=O)COc2ccc(C#N)cc2)c1C	3.16 µM (active)	–
O=C(CSc1nc2ccccc2s1)N1c2ccccc2Sc2ccc(C(F)(F)F)cc21	6.31 µM (active)	–
Cc1cc(Cl)ccc1OC(C)C(=O)Nc1ccc(S(=O)(=O)Nc2cnc3ccccc3n2)cc1 (stereo unspecified)	–	-1.77% [at 2.29 µM]
CCCn1cnc2c(SCC(=O)O)nc(N)nc21	–	-4.33% [at 11.4 µM]
CC(C)NC(=O)N1CCC2(CC1)CCN(C(=O)c1ccco1)CC2	inactive	–
COc1ccc(CC(NC(C)=O)C(=O)NC2CCN(C(=O)Nc3ccc(Cl)cc3)CC2)cc1OC (stereo unspecified)	–	-6.41% [at 2.29 µM]
COCCCNC(=O)/C=C/c1ccc(Cl)cc1	inactive	–
CCCCN(C)CCCNC(=O)c1ccc(N2CCCC2=O)cc1	inactive	–
CCN(CCCNC(=O)CC(C(=O)N1CCc2ccccc21)n1ccnc1)c1ccccc1 (stereo unspecified)	0.794 µM (active)	–
Cc1cc(C)c(C(N)=O)c(NC(=O)Nc2ccccc2)n1	inactive	–
O=C(c1cccc(F)c1)N1CCC2(CCCN(Cc3ccccc3)C2)CC1	inactive	–
COc1ccc(-n2c(=O)c(-c3cn(C)c4ccccc34)nc3cncnc32)cc1	20 µM (active)	–
CC(C)/C(=N/[N+](C)(C)C)c1ccccc1	–	-14.9% [at 11.4 µM]
Cc1sc(NC(=O)c2ccccc2)c(C(=O)NCCN(C)C)c1C	inactive	–
Cc1ccc(C(=O)N(CN2CCCC2=O)c2ccccc2)cc1C	12.6 µM (active)	–
Cc1cc(C)n(-c2nc(NC(C)(C)C)nc(NC(C)(C)C)n2)n1	inactive	–
COc1ccc(C(C(=O)NC2CCCCC2)N(C(=O)c2sc(C)nc2C)c2ccc(C(C)=O)cc2)cc1 (stereo unspecified)	25.1 µM (active)	–
CCN(CC)CCNC(=O)c1cc(Cl)c(N)cc1OC	inactive	–
Cc1cc(N)n(-c2ccc3ccccc3c2)n1	28.2 µM (active)	–
CCn1c2ccccc2c2cnc(N=CN(C)C)c(C#N)c21	7.94 µM (active)	–
CC1=C(C(=O)OCc2ccccc2)C(c2cccnc2)c2c(n(C)c(=O)n(C)c2=O)N1 (stereo unspecified)	11.2 µM (active)	–

SMILES	AC50	activity, negative = inhibition
CCNc1ncc2nc(-c3cccs3)c(=O)n(Cc3ccc(F)cc3)c2n1	15.8 µM (active)	–
COc1ccccc1CN1CC[C@@]2(CCCN(C(=O)c3ccco3)C2)C1	20 µM (active)	–
COn1c(SC(C)C)nc2ccccc2c1=O	–	5.93% [at 11.4 µM]
CN1CCN(NC(=O)c2cccc(F)c2)CC1	inactive	–
Cc1ccc(S(N)(=O)=O)cc1NC(=O)/C=C/c1cccs1	inactive	–
CCCC(=O)Nc1ccc(C(=O)NNC(=S)NC(=O)c2cccs2)cc1	inactive	–
CC1(C)N=C(N)N=C(N)N1CCCCc1ccccc1	–	-18.8% [at 11.4 µM]
O=C(CP(=O)(c1ccccc1)c1ccccc1)Nn1cnnc1	inactive	–
COc1ncc2nc(-c3ccccc3)c(=O)n(-c3ccccc3)c2n1	inactive	–
CN(C)/C=C/C(=O)c1ccc(Cl)cc1	inactive	–
CN(C)C(=O)c1ccc(-c2cc(NCc3cccnc3)ncn2)cc1	15.8 µM (active)	–
O=S(=O)(O)c1ccc2c(N=Nc3cccc4ccccc34)c(O)c(S(=O)(=O)O)cc2c1	–	5.97% [at 11.4 µM]
CCCS(=O)(=O)N1CCCC(C(=O)NCC2CCCO2)C1 (stereo unspecified)	inactive	–
COc1ccc(NC(=O)c2ncn[nH]2)cc1	inactive	–
Cc1ccccc1OC/C(O)=C(\C#N)c1nc2ccccc2[nH]1	inactive	–
Cc1ccc(S(=O)(=O)N(CC(=O)N/N=C/c2ccc(F)cc2)c2cccc3cccnc23)cc1	1.26 µM (active)	–
O=C1C(Cc2ccccc2)SC(=Nc2ccccc2)N1c1ccccc1 (stereo unspecified)	3.98 µM (active)	–
COc1cc(C2C(C(=O)c3ccc(C)o3)=C(O)C(=O)N2CCc2ccccc2)ccc1O (stereo unspecified)	inactive	–
CC(C)(C)NC[C@H](O)COc1cccc2[nH]c(=O)[nH]c12	inactive	–
O=[N+]([O-])c1ccc2nc(-c3ccccc3)n(OCc3ccc(Cl)cc3)c2c1	inactive	–
Cn1cc(-c2nc3cncnc3n(Cc3ccc(F)cc3)c2=O)c2ccccc21	inactive	–
Cc1ccc(OC(=O)c2cccc(C(=O)Oc3ccc(C)cc3)n2)cc1	–	6.37% [at 11.4 µM]
COc1ccc(NC(=O)c2cc3n(n2)C(C(F)(F)F)CC(c2ccc4c(c2)OCO4)N3)cc1OC (stereo unspecified)	inactive	–
CCOC(=O)c1sc(NC(=O)CSc2nc(C)cc(C)c2C#N)c(C#N)c1C	–	-17.1% [at 2.29 µM]
